# Results reported in paper PMC4336329 (PLoS ONE, 2015).
# Screen size: about 310,000 compounds; about 2,200 (0.71%) showed an effect of 50% or more. The effect is printed as a negative number. The sample holds strong results, similar compounds and a random draw of the others, so the mix is not that of the screen.
# Target: human ether-à-go-go-related gene (hERG) potassium channel (human, UniProt Q12809)
# Test: primary screen, population patch clamp on CHO cells stably expressing hERG; higher = less effect of the substance
# Method: Briefly, Chinese hamster ovary (CHO) cells stably expressing the hERG channel were dislodged from tissue culture flasks and dispensed into PPC plates. […] During the recording, background leak currents were estimated by a 100 ms step to -80 mV from an initial holding potential of -70 mV and subtracted from the subsequent current measurement. The campaign was conducted in two phases using slight differences in recording protocol. In the first phase, the initial voltage pulse used a 100 ms step to -30 mV from a holding potential of -70 mV, a 2 s conditioning step to +25 mV, and a 2 s test step to -30 mV. During the second phase of the screen, the potential during the conditioning step was raised to +45 mV. In both phases of the campaign, a secondary voltage pulse was applied using the same parameters as the second phase initial pulse. The initial and secondary pulses were applied in the absence of compound, and upon application of 1 μM and 10 μM test concentrations. Small molecule effects on hERG current density were quantified by […].
# Chain of human ether-à-go-go-related gene (hERG) potassium channel (Q12809 whole entry, looked up): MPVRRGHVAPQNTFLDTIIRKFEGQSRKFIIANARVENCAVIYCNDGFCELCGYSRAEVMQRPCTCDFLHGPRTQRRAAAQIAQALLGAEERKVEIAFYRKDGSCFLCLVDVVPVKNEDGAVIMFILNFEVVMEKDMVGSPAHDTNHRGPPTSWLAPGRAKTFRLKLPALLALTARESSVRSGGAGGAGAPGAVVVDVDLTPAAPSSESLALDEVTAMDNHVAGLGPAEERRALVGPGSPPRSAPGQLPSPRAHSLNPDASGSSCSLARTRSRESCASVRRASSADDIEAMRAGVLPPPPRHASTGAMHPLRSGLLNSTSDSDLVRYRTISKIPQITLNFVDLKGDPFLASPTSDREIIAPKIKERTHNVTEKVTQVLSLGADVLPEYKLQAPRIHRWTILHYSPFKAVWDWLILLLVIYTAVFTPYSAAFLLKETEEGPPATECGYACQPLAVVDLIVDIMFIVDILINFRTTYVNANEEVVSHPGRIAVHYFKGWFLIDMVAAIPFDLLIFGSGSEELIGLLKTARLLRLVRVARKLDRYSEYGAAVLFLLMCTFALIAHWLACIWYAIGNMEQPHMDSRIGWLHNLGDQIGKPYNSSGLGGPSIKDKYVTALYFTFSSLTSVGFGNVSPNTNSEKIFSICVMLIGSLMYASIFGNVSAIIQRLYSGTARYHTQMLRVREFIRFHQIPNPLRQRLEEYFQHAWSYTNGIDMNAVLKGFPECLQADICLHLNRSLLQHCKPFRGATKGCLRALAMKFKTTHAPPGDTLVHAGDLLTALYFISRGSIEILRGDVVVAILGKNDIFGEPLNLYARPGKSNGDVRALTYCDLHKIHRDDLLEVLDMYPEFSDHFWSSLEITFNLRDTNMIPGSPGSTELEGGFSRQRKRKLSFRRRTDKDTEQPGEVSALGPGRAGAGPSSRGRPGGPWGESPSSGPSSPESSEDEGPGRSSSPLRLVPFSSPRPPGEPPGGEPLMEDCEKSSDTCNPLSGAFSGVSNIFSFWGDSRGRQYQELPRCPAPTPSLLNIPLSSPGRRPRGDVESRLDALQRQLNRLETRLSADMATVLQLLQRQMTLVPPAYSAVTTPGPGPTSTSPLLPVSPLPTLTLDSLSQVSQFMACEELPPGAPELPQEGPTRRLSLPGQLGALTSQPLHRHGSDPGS
row,SMILES,"hERG current change (%, negative = inhibition) at 1uM [%]"
1,CCN(CC(=O)NCc1ccc(F)cc1)Cc1nc2cc(Cl)ccc2c(=O)[nH]1,-52.5
2,COc1ccc(C2c3ccc(O)cc3Oc3ncn4nc(-c5ccccn5)nc4c32)cc1 (stereo not drawn),18.3
3,COc1ccc(NC(=O)CN2CCN(c3ccccc3Cl)CC2)cc1,1.08
4,C/C(=N\O)c1ccc2c(c1)CC(C)O2 (stereo not drawn),13.6
5,N#Cc1ccc(OCC(=O)N2CCN(S(=O)(=O)c3cccs3)CC2)cc1,-54.7
6,CSc1ccc(CNc2ncc(-c3cccc([N+](=O)[O-])c3)n2C)cc1.O=C(O)C(=O)O,-26.5
7,COc1nnc(-c2ccc(C)c(S(=O)(=O)N(C)C)c2)c2ccccc12,-53.6
8,CCOc1cc(/C=N/NC(=O)c2cccnc2)ccc1OCC(N)=O,10.8
9,CCOCCn1c(=O)c2c(nc3n2CC(C)CN3Cc2ccccc2)n(C)c1=O (stereo not drawn),-14.4
10,Cc1cc(C)c2cc(C(=O)N3CCC(N4CCCCC4)CC3)[nH]c2c1,-58.8
11,CC(=O)CCc1ccc(OCCCCN2CCC(Cc3ccccc3)CC2)cc1.O=C(O)C(=O)O,-68.3
12,Cc1csc(Sc2ccc(S(=O)(=O)N3CCCC3)cn2)n1,-2.28
13,Cc1ccc(C(=O)Oc2cc(C)n(C)c(=O)c2)cc1,5.86
14,CCOC(=O)N1CCc2c(sc(NC(=O)CN3CCN(C)CC3)c2C(=O)Nc2ccccc2)C1,-85.6
15,COc1ccc(/C=N/N=C(/N)N[N+](=O)[O-])c(OC)c1,7.59
16,CCOC(=O)c1cnc2c(C(=O)OC)cccc2c1NCCN1CCOCC1,-47.1
17,CN(C)S(=O)(=O)c1ccc2nnn(O)c2c1,7.89
18,O=C(Nc1c(-c2ccc(F)cc2)nc2ccccn12)c1ccc(F)cc1,-4.64
19,CC(C)(C)NC(=O)C(c1ccco1)N(Cc1ccc(F)cc1)C(=O)c1snc(C(N)=O)c1N (stereo not drawn),-6.09
20,Cc1c(Br)c([N+](=O)[O-])nn1C(C)C(=O)NCc1cccnc1 (stereo not drawn),-7.67
21,Cc1c(CCOC(=O)c2ccc([N+](=O)[O-])cc2)sc[n+]1CC(=O)c1ccccc1.[Br-],-6.66
22,CS(=O)(=O)N1CCN(c2ccnc3cc(Cl)ccc23)CC1,-81.3
23,CN(Cc1cccc2cnccc12)C(=O)CCc1nnc(CCc2ccccc2)o1,-5.46
24,COC(=O)CNC(=O)CN1c2cccc3cccc(c23)S1(=O)=O,-12.4
25,O=C(NC1CC2CCCC(C1)N2Cc1ccc(F)cc1)c1ccc(F)cc1 (stereo not drawn),-38.3
26,O=C(O)C(=O)O.O=[N+]([O-])c1cccc(CN2CCN(Cc3ccc(Cl)cc3)CC2)c1,-27.2
27,Cc1cccn2c(=O)nc(SCC(=O)NCc3ccco3)nc12,4.54
